Measured values published in the supplement of paper PMC11732987, “Enantioselective OTUD7B fragment discovery through chemoproteomics screening and high-throughput optimisation” (Communications Chemistry, 2025).

Assays:
Assay in all cases: log2 ratio of Biotin-Ahx-Ub-VS probe labelling (fragment/DMSO); higher = less target engagement (more negative = stronger competition), active = hit call of the paper (q ≤ 0.05, log2 ratio ≤ -1)
Conditions in all cases: compound concentration: 200 uM; treatment time: 3 h
USP19 = target: T1, USP19 (UniProt O94966)
T1 sequence (whole entry): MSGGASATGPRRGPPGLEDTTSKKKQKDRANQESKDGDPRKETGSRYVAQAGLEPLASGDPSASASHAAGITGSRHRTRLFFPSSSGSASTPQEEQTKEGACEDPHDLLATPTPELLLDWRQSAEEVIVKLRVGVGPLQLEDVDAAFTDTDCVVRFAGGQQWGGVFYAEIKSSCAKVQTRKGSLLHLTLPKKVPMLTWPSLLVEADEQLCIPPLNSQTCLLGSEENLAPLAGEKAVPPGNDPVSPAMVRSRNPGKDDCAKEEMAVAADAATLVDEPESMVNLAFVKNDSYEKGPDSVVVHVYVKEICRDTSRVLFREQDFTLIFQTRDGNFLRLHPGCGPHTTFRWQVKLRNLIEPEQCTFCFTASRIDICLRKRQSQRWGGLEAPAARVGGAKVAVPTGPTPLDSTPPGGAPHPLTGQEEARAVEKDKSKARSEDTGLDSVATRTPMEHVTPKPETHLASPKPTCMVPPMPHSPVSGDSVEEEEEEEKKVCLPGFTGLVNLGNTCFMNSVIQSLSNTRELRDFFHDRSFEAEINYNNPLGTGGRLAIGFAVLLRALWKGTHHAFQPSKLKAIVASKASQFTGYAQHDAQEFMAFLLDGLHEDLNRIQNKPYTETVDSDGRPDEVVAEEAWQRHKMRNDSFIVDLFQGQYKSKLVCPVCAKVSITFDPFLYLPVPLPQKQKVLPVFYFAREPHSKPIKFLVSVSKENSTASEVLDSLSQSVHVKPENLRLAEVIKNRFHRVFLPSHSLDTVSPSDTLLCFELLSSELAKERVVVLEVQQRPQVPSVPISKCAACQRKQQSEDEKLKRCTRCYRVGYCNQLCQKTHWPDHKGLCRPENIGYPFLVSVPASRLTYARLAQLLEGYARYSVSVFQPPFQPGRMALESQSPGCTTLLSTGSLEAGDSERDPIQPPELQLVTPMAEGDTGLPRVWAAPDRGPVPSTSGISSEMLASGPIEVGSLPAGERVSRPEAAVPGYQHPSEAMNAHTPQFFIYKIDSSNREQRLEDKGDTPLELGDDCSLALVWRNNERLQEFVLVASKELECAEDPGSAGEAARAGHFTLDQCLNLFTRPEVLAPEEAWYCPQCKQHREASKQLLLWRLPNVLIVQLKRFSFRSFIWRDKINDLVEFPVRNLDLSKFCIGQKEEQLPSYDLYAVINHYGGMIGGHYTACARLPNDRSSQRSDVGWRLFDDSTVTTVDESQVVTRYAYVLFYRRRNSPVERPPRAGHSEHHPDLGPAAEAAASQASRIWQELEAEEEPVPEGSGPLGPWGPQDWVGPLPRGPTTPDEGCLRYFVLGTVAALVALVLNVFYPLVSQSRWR
In short: (§1)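 The table lists average log2 ratios of fragment over vehicle, from an unpaired t-test on global-median-normalised Spectronaut label-free quantities. Proteins with ≥2 unique peptides were used. Samples were HEK293T lysate (495 µg) treated in triplicate with fragment at 200 µM or vehicle for 3 h, then with Biotin-Ahx-Ub-VS (0.5 µM final) for 1 h, with labelled DUBs NeutrAvidin-enriched and run by diaPASEF LC-MS/MS.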

USP22 = target: T2, USP22 (UniProt Q9UPT9)
T2 sequence (whole entry): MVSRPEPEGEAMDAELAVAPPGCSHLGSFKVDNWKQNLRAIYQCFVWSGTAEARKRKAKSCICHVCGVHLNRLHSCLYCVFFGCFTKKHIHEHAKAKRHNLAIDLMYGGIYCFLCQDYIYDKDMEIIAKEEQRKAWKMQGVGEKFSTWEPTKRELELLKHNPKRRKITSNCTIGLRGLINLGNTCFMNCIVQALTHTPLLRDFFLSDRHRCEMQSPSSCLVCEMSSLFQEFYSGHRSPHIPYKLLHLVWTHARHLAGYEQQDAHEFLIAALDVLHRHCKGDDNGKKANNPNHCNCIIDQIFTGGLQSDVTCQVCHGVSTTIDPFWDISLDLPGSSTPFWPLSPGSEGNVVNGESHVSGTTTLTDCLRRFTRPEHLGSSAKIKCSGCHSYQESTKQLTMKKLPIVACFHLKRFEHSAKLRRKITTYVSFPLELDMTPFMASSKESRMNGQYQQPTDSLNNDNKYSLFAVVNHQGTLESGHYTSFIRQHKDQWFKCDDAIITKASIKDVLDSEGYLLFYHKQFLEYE
In short: as §1

USP24 = USP24 (UniProt Q9UPU5)
USP24, sequence (Q9UPU5 whole entry): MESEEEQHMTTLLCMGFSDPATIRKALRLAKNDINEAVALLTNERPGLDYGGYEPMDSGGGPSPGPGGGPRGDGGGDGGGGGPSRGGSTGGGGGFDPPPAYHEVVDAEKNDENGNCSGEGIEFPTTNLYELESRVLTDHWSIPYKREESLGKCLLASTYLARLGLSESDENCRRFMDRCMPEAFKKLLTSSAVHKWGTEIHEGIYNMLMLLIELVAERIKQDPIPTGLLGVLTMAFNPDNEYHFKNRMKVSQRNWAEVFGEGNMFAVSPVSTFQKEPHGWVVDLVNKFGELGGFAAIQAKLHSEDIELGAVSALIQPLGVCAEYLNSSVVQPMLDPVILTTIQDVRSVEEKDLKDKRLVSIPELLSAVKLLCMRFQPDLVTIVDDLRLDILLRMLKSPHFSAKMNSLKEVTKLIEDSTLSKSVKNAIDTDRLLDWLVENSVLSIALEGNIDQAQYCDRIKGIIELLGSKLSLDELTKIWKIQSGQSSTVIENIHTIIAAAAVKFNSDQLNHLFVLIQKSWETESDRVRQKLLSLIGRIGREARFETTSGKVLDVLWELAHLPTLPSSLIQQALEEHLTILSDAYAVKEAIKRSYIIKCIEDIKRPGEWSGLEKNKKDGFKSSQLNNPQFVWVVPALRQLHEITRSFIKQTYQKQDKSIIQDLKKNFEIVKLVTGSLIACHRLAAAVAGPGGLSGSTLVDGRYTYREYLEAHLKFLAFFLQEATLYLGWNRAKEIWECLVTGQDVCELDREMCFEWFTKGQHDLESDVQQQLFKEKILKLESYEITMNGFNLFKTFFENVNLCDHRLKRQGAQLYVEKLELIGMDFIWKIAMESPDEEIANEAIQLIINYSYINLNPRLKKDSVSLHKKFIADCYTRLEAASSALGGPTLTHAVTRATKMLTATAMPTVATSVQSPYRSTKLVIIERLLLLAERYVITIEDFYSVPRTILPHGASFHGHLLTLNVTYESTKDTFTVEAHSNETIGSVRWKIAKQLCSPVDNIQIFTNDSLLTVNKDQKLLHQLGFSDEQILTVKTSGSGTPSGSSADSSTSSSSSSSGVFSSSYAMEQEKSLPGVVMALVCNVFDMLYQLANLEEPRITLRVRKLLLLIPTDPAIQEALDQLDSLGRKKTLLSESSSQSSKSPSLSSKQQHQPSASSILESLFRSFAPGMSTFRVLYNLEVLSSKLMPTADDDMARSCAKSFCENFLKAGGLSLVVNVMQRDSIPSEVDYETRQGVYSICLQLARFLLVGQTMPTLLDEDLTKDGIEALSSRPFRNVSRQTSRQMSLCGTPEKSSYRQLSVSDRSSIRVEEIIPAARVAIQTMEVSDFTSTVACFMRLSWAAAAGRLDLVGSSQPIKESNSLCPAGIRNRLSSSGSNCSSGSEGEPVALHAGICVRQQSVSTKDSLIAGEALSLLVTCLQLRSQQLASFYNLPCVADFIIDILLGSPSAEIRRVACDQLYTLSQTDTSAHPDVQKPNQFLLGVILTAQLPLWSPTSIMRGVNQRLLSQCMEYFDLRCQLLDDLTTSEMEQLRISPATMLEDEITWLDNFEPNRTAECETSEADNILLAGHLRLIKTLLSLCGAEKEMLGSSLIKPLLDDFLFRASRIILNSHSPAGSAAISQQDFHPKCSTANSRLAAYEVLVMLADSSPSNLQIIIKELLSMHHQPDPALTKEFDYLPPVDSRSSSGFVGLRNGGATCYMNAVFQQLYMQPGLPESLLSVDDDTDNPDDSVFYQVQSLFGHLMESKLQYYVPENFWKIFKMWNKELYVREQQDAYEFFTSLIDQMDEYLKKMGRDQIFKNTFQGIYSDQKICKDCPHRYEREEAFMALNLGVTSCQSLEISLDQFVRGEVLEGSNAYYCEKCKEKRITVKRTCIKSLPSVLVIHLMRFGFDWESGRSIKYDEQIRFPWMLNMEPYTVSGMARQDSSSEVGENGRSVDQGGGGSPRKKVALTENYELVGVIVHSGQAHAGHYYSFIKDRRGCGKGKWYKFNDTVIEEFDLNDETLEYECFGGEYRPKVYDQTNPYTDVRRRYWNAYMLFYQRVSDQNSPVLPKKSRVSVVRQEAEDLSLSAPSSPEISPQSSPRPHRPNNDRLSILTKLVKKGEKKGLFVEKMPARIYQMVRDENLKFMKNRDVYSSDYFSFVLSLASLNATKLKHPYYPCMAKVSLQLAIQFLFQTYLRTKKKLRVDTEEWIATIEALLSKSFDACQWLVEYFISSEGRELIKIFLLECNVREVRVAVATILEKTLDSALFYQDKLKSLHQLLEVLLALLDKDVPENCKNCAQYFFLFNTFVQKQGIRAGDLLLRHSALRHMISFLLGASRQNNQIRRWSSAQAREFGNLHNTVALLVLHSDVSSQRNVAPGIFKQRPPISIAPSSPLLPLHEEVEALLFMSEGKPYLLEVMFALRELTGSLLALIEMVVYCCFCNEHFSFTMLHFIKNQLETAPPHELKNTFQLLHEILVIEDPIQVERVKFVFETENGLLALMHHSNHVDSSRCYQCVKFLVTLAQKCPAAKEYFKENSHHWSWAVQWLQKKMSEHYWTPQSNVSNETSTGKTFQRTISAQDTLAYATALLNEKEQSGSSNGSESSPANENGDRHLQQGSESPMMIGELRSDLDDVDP
In short: as §1

USP25 = target: T3, USP25 (UniProt Q9UHP3)
T3 sequence (whole entry): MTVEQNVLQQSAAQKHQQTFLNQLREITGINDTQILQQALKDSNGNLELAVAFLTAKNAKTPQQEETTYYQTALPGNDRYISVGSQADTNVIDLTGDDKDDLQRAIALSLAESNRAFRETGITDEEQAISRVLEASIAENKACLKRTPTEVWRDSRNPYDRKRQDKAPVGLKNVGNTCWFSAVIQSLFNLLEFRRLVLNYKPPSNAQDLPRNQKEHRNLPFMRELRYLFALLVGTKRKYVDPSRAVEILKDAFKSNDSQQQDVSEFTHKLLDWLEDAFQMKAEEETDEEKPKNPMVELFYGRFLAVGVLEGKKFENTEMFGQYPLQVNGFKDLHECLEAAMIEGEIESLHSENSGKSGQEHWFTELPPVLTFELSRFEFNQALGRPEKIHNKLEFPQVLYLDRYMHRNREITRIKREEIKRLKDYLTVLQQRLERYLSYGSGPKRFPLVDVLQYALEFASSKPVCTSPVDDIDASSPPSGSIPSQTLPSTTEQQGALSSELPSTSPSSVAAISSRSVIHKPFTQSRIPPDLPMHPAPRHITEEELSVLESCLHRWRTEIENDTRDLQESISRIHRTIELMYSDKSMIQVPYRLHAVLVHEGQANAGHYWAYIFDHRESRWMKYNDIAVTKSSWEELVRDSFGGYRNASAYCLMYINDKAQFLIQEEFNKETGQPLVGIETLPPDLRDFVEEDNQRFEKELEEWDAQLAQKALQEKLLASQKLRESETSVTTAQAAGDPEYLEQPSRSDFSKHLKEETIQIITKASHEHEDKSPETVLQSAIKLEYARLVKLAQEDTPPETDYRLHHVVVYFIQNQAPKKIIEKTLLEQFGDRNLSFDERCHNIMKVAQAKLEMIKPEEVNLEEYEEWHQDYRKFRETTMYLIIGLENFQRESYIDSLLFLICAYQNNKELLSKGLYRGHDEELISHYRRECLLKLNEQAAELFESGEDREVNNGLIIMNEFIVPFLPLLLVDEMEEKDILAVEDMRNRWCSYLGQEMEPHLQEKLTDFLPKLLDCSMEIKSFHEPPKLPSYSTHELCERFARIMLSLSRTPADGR
In short: as §1

USP28 = target: T4, USP28 (UniProt Q96RU2)
T4 sequence (whole entry): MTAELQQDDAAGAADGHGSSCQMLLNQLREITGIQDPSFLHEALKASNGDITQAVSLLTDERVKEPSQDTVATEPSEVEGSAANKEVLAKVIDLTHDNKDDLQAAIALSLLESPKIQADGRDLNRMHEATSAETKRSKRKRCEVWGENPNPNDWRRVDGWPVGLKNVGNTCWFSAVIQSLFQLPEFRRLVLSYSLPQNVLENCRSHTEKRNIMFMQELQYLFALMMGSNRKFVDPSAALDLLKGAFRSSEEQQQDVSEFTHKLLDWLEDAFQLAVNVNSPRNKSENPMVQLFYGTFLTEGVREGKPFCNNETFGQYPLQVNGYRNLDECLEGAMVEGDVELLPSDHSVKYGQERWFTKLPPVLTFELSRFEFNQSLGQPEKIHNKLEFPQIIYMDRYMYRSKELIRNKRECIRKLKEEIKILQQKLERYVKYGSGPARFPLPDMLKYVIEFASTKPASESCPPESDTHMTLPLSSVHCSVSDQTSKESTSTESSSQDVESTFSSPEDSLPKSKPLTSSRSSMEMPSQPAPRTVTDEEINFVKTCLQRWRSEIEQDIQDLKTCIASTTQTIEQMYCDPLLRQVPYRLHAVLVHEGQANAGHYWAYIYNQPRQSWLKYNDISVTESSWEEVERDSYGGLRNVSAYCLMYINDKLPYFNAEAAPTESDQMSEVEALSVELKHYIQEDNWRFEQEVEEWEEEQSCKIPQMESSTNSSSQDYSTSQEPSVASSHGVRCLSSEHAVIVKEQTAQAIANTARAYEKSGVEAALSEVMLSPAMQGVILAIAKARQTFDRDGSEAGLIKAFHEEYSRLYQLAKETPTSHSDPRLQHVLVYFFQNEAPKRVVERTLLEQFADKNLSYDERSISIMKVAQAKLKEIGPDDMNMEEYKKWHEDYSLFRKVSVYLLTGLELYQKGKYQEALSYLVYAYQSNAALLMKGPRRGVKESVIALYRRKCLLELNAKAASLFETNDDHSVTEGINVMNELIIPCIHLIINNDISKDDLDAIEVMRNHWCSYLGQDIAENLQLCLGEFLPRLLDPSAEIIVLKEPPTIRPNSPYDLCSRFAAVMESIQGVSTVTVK
In short: as §1

Measured: log2 ratio of Biotin-Ahx-Ub-VS probe labelling

Cc1cc(C(=O)NC2CCN(C(=O)CCl)CC2)no1
inactive: USP19 -0.0463 | USP22 -0.208 | USP24 -0.225 | USP25 -0.417 | USP28 -0.353
